Assay outcomes as filed in PubChem.
Hits are enriched below; roughly 11% of the tested compounds scored in any of these assays.
PNC inhibitor: High Content Assay for Compounds that inhibit the Assembly of the Perinucleolar Compartment. PC3M PTB-GFP, PNC prevalence imaging, 16 h; hits give low values. activity change (PNC), negative = inhibition, % at 10 µM. 140,000 tested, 3.1% active. AID 2417, 2010;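 active means readout at or below -70, meaning at least 70% loss of cells showing the perinucleolar compartment, a nuclear body marking cancer cells; inconclusive means readout between -30 and a set limit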;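 further: plate controls were DMSO wells for no effect and camptothecin positive control wells for full effect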
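Read-out is percentage of cells bearing a perinucleolar compartment, from automated 20x imaging of fixed, Hoechst-stained PC3M PTB-GFP cells. Cells were seeded 4 h, then exposed 16 h to compound (23 nl of library stock) in duplicate plates.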
ALDH1A1 block: qHTS Assay for Inhibitors of Aldehyde Dehydrogenase 1 (ALDH1A1) | Aldehyde dehydrogenase 1A1 (Homo sapiens), P00352 | Purified ALDH1A1, NADH fluorescence, propionaldehyde substrate | Potency, µM (titrated, usually from 75.3 µM), for the others: at the top dose activity, negative = inhibition, most hits filed as inhibitors | 220,000 tested, 7.3% active; active means well fitted inhibition curve with a large enough effect, not every such curve was filed as active; inconclusive means small, poorly fitted or top-dose-only effect, or another doubt; inactive means no such curve, though single readings can be large or run the other way;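 further: potency means the concentration at half of the fitted maximal effect; plate controls were no enzyme wells and a reference inhibitor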
HTT ATP protect: qHTS Multiplex Assay to Identify Dual Action Probes in a Cell Model of Huntington: Cytoprotection (ATP); PC12 HTT-Q103 induced, cytoprotection, ATP luminescence, 40 h; Potency, µM (doses to about 56.4 µM), inactives show cytoprotection (ATP increase), usual class: activators; 230,000 tested, 0.14% active; further: potency means the concentration at half of the fitted maximal effect; % of control where 0% means no effect; nearly all actives have a fitted effect of over 45% in size
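Rat PC12, Q103 Htt exon1-GFP fusion, ecdysone promoter; tebufenozide inducer 100 nM final; compound titration; qHTS, 1500 cells/well; ATPlite luminescent read.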
CBFb RUNX1 block: qHTS Assay for Compounds Blocking the Interaction Between CBF-beta and RUNX1 for the Treatment of Acute Myeloid Leukemia; Runt-related transcription factor 1 (Homo sapiens) + Core-binding factor subunit beta …; AlphaScreen CBFb-His/RUNX1-biotin binding, biochemical; Potency, µM (highest dose often 59.8 µM), inactives show at the top dose activity, negative = inhibition, usual class: inhibitors; 230,000 tested, under 10 active; AID 1477, 2009; further: % of control where 0% means no effect
Target sequence (Q01196 whole entry, looked up): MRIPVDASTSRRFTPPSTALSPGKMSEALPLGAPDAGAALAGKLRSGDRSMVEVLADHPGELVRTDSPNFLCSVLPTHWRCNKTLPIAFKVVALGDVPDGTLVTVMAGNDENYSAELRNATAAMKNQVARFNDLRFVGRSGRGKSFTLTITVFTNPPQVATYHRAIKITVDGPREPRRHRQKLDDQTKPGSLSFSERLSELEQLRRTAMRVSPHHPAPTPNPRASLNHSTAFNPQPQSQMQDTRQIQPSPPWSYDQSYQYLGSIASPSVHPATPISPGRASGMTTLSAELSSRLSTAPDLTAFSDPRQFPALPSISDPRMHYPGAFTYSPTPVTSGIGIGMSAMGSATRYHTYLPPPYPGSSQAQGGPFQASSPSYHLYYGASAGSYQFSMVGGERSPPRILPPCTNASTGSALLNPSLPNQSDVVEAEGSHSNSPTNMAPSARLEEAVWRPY
Target sequence (Q13951 whole entry, looked up): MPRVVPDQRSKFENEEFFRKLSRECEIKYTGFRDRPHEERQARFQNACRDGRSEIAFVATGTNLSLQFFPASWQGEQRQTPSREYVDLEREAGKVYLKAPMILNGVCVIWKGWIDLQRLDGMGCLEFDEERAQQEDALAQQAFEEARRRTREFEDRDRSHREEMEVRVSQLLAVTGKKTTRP
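Inhibition was taken as any reduction in AlphaScreen signal from the CBF-beta–RUNX1 pair (His and biotin tags, 30 nM each), measured after compound (15 min) and bead (90 min) incubations at room temperature.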
HPGD block: qHTS Assay for Inhibitors of HPGD (15-Hydroxyprostaglandin Dehydrogenase) | 150,000 tested, 4.3% active | 15-hydroxyprostaglandin dehydrogenase [NAD(+)] (Homo sapiens), P15428 | purified HPGD, NADH fluorescence kinetic, PGE2 substrate | Potency, µM, for the others: top-dose activity change, negative = inhibition, actives largely listed as inhibitors; active means well fitted inhibition curve with a large enough effect, not every such curve was filed as active; inconclusive means small, poorly fitted or top-dose-only effect, or another doubt; inactive means no such curve, though single readings can be large or run the other way; further: potency means the concentration at half of the fitted maximal effect; on the % scale 0 is the no-effect control and ±100 the full control effect
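20 nM HPGD preincubated 15 min at room temperature with compound in 50 mM Tris-HCl pH 8, 0.01% Tween 20. Started with 1 mM NAD+ and 30 uM prostaglandin E2; NADH fluorescence (360/450 nm) read 5 times over 30-s intervals, last minus first.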
HTT aggregate: qHTS Multiplex Assay to Identify Dual Action Probes in a Cell Model of Huntington: Aggregate Formation (GFP) | PC12 HttQ103-GFP aggregates, Acumen cytometry, 40 h | Potency, µM (doses to about 46.1 µM), for inactives: at the top dose activity change, negative = inhibition, actives largely listed as inhibitors | 220,000 tested, 1.1% active; further: potency means the concentration at half of the fitted maximal effect; on the % scale 0 is the no-effect control and ±100 the full control effect; nearly all actives have a fitted effect of over 60% in size
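PC12 cells with ecdysone-inducible HTT exon1 Q103-GFP, induced by 100 nM tebufenozide, given compounds in a concentration series. GFP aggregates (1–25 um, 6 SD above background) counted in lysates by laser-scanning cytometry, 488 nm excitation.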
Starred values were filed as active, the others as inactive; [ ] = another dose, or the depositor's remark. Unless noted, the call rests on the fitted dose curve; in most records, active means well fitted curve in the direction sought with a large enough effect; inconclusive means small, poorly fitted or top-dose-only effect, or another doubt; inactive means no such curve, though single readings can be large; an effect the other way counts as inactive or inconclusive.

Screening CC(=O)n1c(Cl)c(NC(=O)CCl)c2ccccc21 returned PNC inhibitor 6, ALDH1A1 block 22µM*, HTT ATP protect -93%, CBFb RUNX1 block 5%, HPGD block -7% and HTT aggregate 4%[9.22 µM].
Cc1ccccc1NS(=O)(=O)c1ccc(Cl)cc1 was read as ALDH1A1 block inconclusive, HTT ATP protect 0%[10 µM], CBFb RUNX1 block 10% and HTT aggregate 3%[9.22 µM].
`CN(CCOc1ccccc1)S(=O)(=O)c1ccc2oc3ccccc3c2c1` gave PNC inhibitor -9, ALDH1A1 block -3%, HTT ATP protect -8%, CBFb RUNX1 block 11% and HTT aggregate 12%.
Screening CC(=O)OC[C@@H]1O[C@@H](O/N=C2/C[C@@H](O)[C@@H](O)[C@@H]3[C@@H]4C(=O)N(C(C)(C)C)C(=O)[C@H]4CC[C@H]23)[C@H](OC(C)=O)[C@H](OC(C)=O)[C@@H]1OC(C)=O returned ALDH1A1 block 9%[13.5 µM], HTT ATP protect inconclusive and CBFb RUNX1 block -12%[13.1 µM].
`CCC(=O)N(CCC(c1ccccc1)c1ccco1)Cc1cccs1` (centres undefined) gave PNC inhibitor 76, ALDH1A1 block 8.9µM*, HTT ATP protect -5%, CBFb RUNX1 block -7%, HPGD block -20% and HTT aggregate -2%.
COc1ccc(OCCCC(=O)NCc2ccco2)cc1 was read as PNC inhibitor 24, ALDH1A1 block 1%, HTT ATP protect 17%[10 µM], CBFb RUNX1 block 3%, HPGD block inconclusive and HTT aggregate -3%.
Screening CCC(C)n1c(-c2cccc(S(=O)(=O)N(CC)CC)c2)n[nH]c1=S (centres undefined) returned ALDH1A1 block 13µM*, HTT ATP protect -29%, CBFb RUNX1 block -2% and HTT aggregate 2%.
Cc1ccc(-c2nn(-c3ccccc3)cc2/C=N/NC(=O)c2ccncc2)o1 was read as ALDH1A1 block inconclusive, HTT ATP protect -7%[10 µM], CBFb RUNX1 block -6% and HTT aggregate -14%.
Screening COc1ccc(CCNC(=O)c2cc(-c3ccc(Cl)c(Cl)c3)oc2C)cc1 returned PNC inhibitor 53, ALDH1A1 block -2%, HTT ATP protect 8%[10 µM], CBFb RUNX1 block -2%, HPGD block inconclusive and HTT aggregate -16%.
Screening Cn1c(SCc2nnc3n2CCCCC3)nc2ccccc21 returned PNC inhibitor -29, ALDH1A1 block 8%, HTT ATP protect 2%, CBFb RUNX1 block -6%, HPGD block 25µM* and HTT aggregate 7%.
For COC/C=C/C1=CC2=CC(=O)C(C)(OC(=O)c3cnc4ccccc4n3)C(=O)C2=CN1Cc1ccc2c(c1)OCO2 (centres undefined) the results were ALDH1A1 block inconclusive, HTT ATP protect -6%[10 µM], CBFb RUNX1 block inconclusive and HPGD block -3%.
Screening CN(C)S(=O)(=O)c1ccc(S(=O)(=O)N(Cc2ccccn2)Cc2ccco2)cc1 returned HTT ATP protect 0%[10 µM].
For O=C1CCCc2nc3nc4ccccc4n3cc21 the results were PNC inhibitor -20, ALDH1A1 block inconclusive, HTT ATP protect -1%, CBFb RUNX1 block 15%, HPGD block -23% and HTT aggregate -2%.
`CCNC(=O)CSc1nnc(-c2ccc(OC)cc2)n1CC(C)C` gave PNC inhibitor 26, ALDH1A1 block 8%, HTT ATP protect 2%, CBFb RUNX1 block 1%, HPGD block 0% and HTT aggregate inconclusive.
For COc1ccc(/C=C(\C#N)C(N)=O)cc1OC the results were ALDH1A1 block -7%[13.5 µM], HTT ATP protect -1%[10 µM] and HPGD block -4%.
O=C(C1CCC(CNc2c(N3CCOCC3)c(=O)c2=O)CC1)N1CCN(c2ccccc2)CC1 (centres undefined) was read as PNC inhibitor 30, ALDH1A1 block 4%, HTT ATP protect 34%[10 µM], CBFb RUNX1 block 2%, HPGD block -18% and HTT aggregate 0%.
`CCOC(=O)c1sc(N(Cc2ccccc2)C(=O)COC(=O)c2ccccc2O)nc1C` gave PNC inhibitor -29, ALDH1A1 block -7%, HTT ATP protect 19%[10 µM], CBFb RUNX1 block 1%, HPGD block 20µM* and HTT aggregate -8%.
C=C(C)COc1ccc(-c2ncncc2Oc2ccc(OC)cc2)c(O)c1 was read as PNC inhibitor 15, ALDH1A1 block 20µM*, HTT ATP protect -4%, CBFb RUNX1 block 3%, HPGD block 18µM* and HTT aggregate inconclusive.
`NC(=S)NNc1cccc2cccnc12` gave ALDH1A1 block 3.5µM*, HTT ATP protect -45%[10 µM], CBFb RUNX1 block -7% and HTT aggregate -6%[9.22 µM].
For COc1cccc(/C=N/n2nnnc2N)c1O the results were HTT ATP protect 2%[10 µM], CBFb RUNX1 block 9% and HTT aggregate -2%[9.22 µM].
For COc1ccccc1CNC(=O)c1ccoc1C the results were PNC inhibitor 22, ALDH1A1 block inconclusive, HTT ATP protect 7%[0.074 µM], CBFb RUNX1 block 1%, HPGD block -22% and HTT aggregate 2%.
`CCNc1oc(COc2ccccc2F)nc1C#N` gave PNC inhibitor -13, ALDH1A1 block inconclusive, HTT ATP protect -25%[10 µM], CBFb RUNX1 block -4%, HPGD block 14µM* and HTT aggregate -2%.
`O=C(Nc1ccc([N+](=O)[O-])cc1)Nc1nc(-c2ccc(Cl)s2)cs1` gave PNC inhibitor 44, ALDH1A1 block inconclusive, HTT ATP protect -72%[10 µM], CBFb RUNX1 block -5%, HPGD block -18% and HTT aggregate inconclusive.
For O=C(c1ccco1)N1CCN(c2ncnc3scc(-c4ccccc4)c23)CC1 the results were PNC inhibitor 46, ALDH1A1 block 11µM*, HTT ATP protect 2%, CBFb RUNX1 block -20%, HPGD block -20% and HTT aggregate -6%.
